KB-3-1 cytotox = KB-3-1 parental cell cytotoxicity; KB-3-1 viability, CellTiter-Glo ATP luminescence, 72 h; 400,000 tested, 1.4% active; Potency, µM (series often up to 46.1 µM), hits mostly cytotoxic; also: nearly all actives have a fitted effect of over 60% in size
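KB-3-1 cells, DMEM (no phenol red) + 10% FBS; compound by pin transfer, 72 h, 37 °C. Readout: CellTiter-Glo luminescence after 10 min. Data normalized, curve-fitted.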
KB-V1 cytotox = KB-V1 MDR subline cytotoxicity. Potency, µM (titrated, usually from 46.1 µM), hits mostly cytotoxic. KB-V1 MDR cells viability, CellTiter-Glo, 72 h. 400,000 tested, 3.4% active; also: nearly all actives have a fitted effect of over 60% in size
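qHTS viability screen in drug-selected KB-V1 MDR cells: 72 h compound treatment at 37 degrees C, ATP luminescence end point.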
KCNH2 3.1 inh = inhibitors of human KCNH2 3.1 potassium channel isoform | U2OS KCNH2 3.1, thallium flux FluxOr; active compounds read low | activity change, % (tested at about 1.8 µM) | 340,000 tested, 0.95% active;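 active = maximum activity change below -70%; inconclusive = maximum activity change from -70% to -50%; inactive = maximum activity change above -50%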;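 also: thallium influx rate constant from kinetic fluorescence after stimulation buffer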
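Kinetic fluorescence (2 min after stimulation buffer) measures Tl+ influx through KCNH2 3.1 expressed by viral transduction in U2OS cells; the rate constant is normalized against DMSO controls serving as positive and negative references.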
KCNH2 WT inh = inhibitors of human wildtype KCNH2 potassium channel; Q12809; U2OS, BacMam KCNH2, thallium flux FluxOr; active compounds read low; activity change, % at 1.84 µM; 340,000 tested, 0.37% active;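 active = maximum activity change below -70%; inconclusive = maximum activity change between -70% and -50%; inactive = maximum activity change above -50%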
Target sequence (Q12809 whole entry, looked up): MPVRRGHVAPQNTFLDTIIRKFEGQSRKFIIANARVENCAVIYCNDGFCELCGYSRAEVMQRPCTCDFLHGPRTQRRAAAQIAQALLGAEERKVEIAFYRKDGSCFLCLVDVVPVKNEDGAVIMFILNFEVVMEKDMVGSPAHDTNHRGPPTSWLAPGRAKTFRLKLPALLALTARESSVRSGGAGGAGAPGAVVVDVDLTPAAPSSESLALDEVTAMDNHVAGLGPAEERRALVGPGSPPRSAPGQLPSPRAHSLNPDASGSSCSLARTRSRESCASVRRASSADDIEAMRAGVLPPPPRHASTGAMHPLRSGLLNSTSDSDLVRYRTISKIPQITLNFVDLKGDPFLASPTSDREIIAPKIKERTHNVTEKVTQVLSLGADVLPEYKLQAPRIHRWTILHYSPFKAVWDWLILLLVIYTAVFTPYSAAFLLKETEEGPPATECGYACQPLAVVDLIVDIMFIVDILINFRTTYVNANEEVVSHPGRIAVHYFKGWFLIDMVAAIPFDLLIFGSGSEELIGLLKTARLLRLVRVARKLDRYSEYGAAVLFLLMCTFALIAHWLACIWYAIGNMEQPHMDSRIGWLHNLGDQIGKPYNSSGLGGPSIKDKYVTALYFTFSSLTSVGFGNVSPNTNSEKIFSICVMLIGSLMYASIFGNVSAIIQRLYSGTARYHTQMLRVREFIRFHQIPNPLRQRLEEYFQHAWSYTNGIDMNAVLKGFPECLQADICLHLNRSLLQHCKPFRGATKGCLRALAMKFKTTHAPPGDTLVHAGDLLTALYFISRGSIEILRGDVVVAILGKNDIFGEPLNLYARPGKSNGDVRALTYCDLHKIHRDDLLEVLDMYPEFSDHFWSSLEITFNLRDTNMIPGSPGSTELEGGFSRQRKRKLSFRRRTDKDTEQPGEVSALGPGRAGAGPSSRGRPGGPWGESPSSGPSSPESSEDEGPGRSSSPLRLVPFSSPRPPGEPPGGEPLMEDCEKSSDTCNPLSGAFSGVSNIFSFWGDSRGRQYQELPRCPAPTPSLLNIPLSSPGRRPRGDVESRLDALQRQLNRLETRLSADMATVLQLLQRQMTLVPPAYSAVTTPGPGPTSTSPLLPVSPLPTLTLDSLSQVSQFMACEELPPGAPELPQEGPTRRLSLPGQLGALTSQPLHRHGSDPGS
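U2OS cells transduced with wild-type KCNH2 virus are loaded with FluxOr dye for 45 min, and thallium flux is measured in kinetic reads before and after stimulation buffer. Rate constants are normalized to DMSO controls.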
MCF10A rerep = inducers of DNA re-replication in MCF 10A breast cells | MCF 10A DNA re-replication, Hoechst nuclear intensity, 48 h | Potency, µM (titrated, usually from 46.1 µM), hits mostly activators | 350,000 tested, 2.9% active; also: nearly all actives have a fitted effect of over 50% in size
SW480 rerep = induces DNA re-replication in SW480 colon adenocarcinoma cells; 340,000 tested, 1.8% active; SW480 DNA re-replication, Hoechst DNA content imaging, 48 h; AID 624297; Potency, µM (titrated, usually from 46.1 µM), usual class: activators; also: nearly all actives have a fitted effect of over 55% in size
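Hoechst fluorescence of nuclei (405 nm excitation, 500-530 nm emission) measured by plate-scanning imager after 48 hr compound exposure at 37 C; re-replication scored as increased number of nuclei with elevated intensity.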
Hits are given with their value; – = inactive; ? = inconclusive; · = no result given; [ ] = remark or other dose. In the library only some 7.6% were active in any assay of this set; here they are far more common. Unless noted, calls follow the shape of the dose curve; as a rule, active = well fitted curve in the direction sought with a large enough effect; inconclusive = small, poorly fitted or top-dose-only effect, or another doubt; inactive = no such curve, though single readings can be large; an effect the other way counts as inactive or inconclusive.

SMILES	KB-3-1 cytotox	KB-V1 cytotox	KCNH2 3.1 inh	KCNH2 WT inh	MCF10A rerep	SW480 rerep
O=C(CSc1ccc(Br)cc1)NCC(c1cccs1)N1CCOCC1 (centres undefined)	16µM	?	–	–	–	–
Cc1ccc(Nc2c(-c3ccco3)nc3ccc(C)cn23)cc1	–	–	·	·	·	·
c1ccc(-c2nnnc3ccccc23)cc1	–	–	–	–	–	–
Cc1ccc(CSc2nc3sc(C)c(C)c3c(=O)n2Cc2ccco2)cc1	–	–	–	–	–	–
Cn1c(-c2ccc(F)cc2)cc2onc(-c3c(F)cccc3Cl)c2c1=O	–	–	–	–	2.31µM	–
O=C(c1ccc(Cl)cc1)c1oc2ccccc2c1CS(=O)(=O)c1ccccc1	–	6.5µM	–	–	?	–
COc1ccccc1C(=O)N1CCCC(c2nc(-c3cc(OC)c(OC)c(OC)c3)no2)C1 (centres undefined)	–	4.61µM	–	–	–	–
Cc1ccc(Nc2c(-c3ccccn3)nc3ccc(C)cn23)cc1	?	?	–	–	–	20.6µM
O=C(CSc1nncc(=O)[nH]1)Nc1cccc([N+](=O)[O-])c1	–	–	–	–	?	–
COc1ccccc1C(=O)NCC(=O)N/N=C/c1cc(Br)ccc1OC(=O)/C=C\c1ccco1	–	?	–	·	16µM	?
CC(=O)Nc1cccc(-c2nc3ccccc3n2C(C(=O)NC(C)(C)C)C2CC2)c1 (centres undefined)	–	–	·	·	·	·
C[C@@H]1CN([C@H](C)CO)C(=O)c2cc(Br)cnc2O[C@@H]1CN(C)C(=O)Cc1ccccc1	–	–	–	–	·	·
CC(=O)C1=C(C)NC(SCC(=O)Nc2nc3ccccc3s2)=C(C#N)C1c1ccc(Cl)cc1 (centres undefined)	?	?	–	–	–	16µM
Cc1nc2c(-c3ccc(F)cc3)c(C)nn2c(C)c1CCC(=O)N1CCN(c2ccccc2)CC1	–	–	–	–	–	–
Cc1nc(N/N=C/c2cccnc2)cc(N2CCOCC2)n1	–	–	–	–	·	·
COc1cc(C2CC(c3c(C)cc(C)[nH]c3=O)=NN2c2ccccc2F)cc(OC)c1OC (centres undefined)	–	–	–	–	23µM	?
CC(C)Cn1c(N)c(C(=O)COC(=O)c2c(F)cccc2F)c(=O)n(C)c1=O	?	–	–	–	0.52µM	–
COc1ccc(-c2c(C)[nH]n3c(=O)c(Cc4ccccc4)c(C)nc23)cc1	?	16µM	–	–	–	?
CC(=O)NC(Cc1ccc(F)cc1)C(=O)NC1CCN(c2ncccc2[N+](=O)[O-])CC1 (centres undefined)	–	–	–	–	0.82µM	–
CCc1ccc(NC(=O)C(C)OC(=O)C2CCC(=O)N2)cc1 (centres undefined)	–	–	–	–	?	–
CCOC(=O)N1CCN(C(=O)C2CCCN(S(=O)(=O)c3ccc(F)cc3)C2)CC1 (centres undefined)	–	–	–	–	–	–
O=C(CSC(=S)N1CCSCC1)c1ccc(Cl)cc1	8.2µM	9.2µM	–	–	?	–
COc1ccc(Nc2nc(N3CCCC3)nc3ccccc23)c(OC)c1	–	?	–	–	18µM	?
CCC(C)[C@H](NC(=O)N1CCCCC1)C(=O)OC (some centres undefined)	–	–	–	–	?	–
Cc1ccc(C(=O)Cn2c(C(=O)/C=C/c3ccccc3)nc3ccccc32)cc1	?	13µM	–	–	23.1µM	?
SMILES	KB-3-1 cytotox	KB-V1 cytotox	KCNH2 3.1 inh	KCNH2 WT inh	MCF10A rerep	SW480 rerep
COc1cccc(CNC(=O)[C@@H]2CCCN2C(=O)[C@@H]2CCCN2C(=O)c2ccc(Cl)cc2)c1	–	?	·	·	·	·
COc1cc(C(=O)Nc2ccccn2)cc(OC)c1OC	–	–	–	–	–	–
O=C(O)Cc1sc(N/N=C\c2ccccc2)nc1-c1ccccc1	–	–	–	–	–	–
CN(CC(=O)Nc1ccc(Cl)cc1)c1ccc(S(=O)(=O)N2CCCCC2)cc1[N+](=O)[O-]	?	16.4µM	–	–	–	–
O=C(NCCCN1CCCC1)c1ccc2c(c1)N(Cc1cccc(Cl)c1)C(=O)c1ccccc1S2=O (centres undefined)	–	–	–	–	–	–
Fc1ccc(CSc2ncnc3scc(-c4ccccc4)c23)cc1	–	14.6µM	–	–	–	–
Cn1nnnc1Sc1ncnc2scc(-c3ccsc3)c12	?	–	·	·	16.4µM	?
CCCc1cc(=O)[nH]c(SCC(=O)Nc2sc(C(N)=O)c(C)c2C(=O)OCCOC)n1	8.2µM	?	–	–	–	–
Cc1ccc(-c2nc3cc(NS(=O)(=O)c4ccc(C)cc4)ccc3o2)cc1	–	–	–	–	?	?
COc1ccc(NC(=O)Cc2ccsc2)cc1S(=O)(=O)N1CCCCC1	–	20.6µM	–	–	–	–
CCOc1ncccc1C(=O)NCc1ccc(C)cc1	–	18µM	–	–	?	–
O=C(c1ccc(COc2ccc(Cl)cc2)o1)N1N=C(C(F)F)CC1(O)C(F)F (centres undefined)	?	–	–	–	?	–
COc1ccc(-c2oc3ccc(N4CCOCC4)cc3c2C#CCO)cc1	?	?	–	–	18.4µM	?
Cc1nc2ccccc2n1CC(=O)N/N=C\c1ccccn1	–	–	–	–	–	–
CCCn1c(N)c(N(CCOC)C(=O)/C=C/c2cccc(Cl)c2)c(=O)[nH]c1=O	–	?	–	–	–	–
CC1CCCCN1S(=O)(=O)c1ccc(C(=O)Nc2sccc2C(N)=O)cc1 (centres undefined)	–	–	-96.0	–	–	–
Cc1ccsc1C(=O)N/N=C/c1ccc2c(c1)OCO2	?	18µM	–	–	–	–
CS(=O)(=O)NNC(=O)c1sccc1OCc1ncc(C(F)(F)F)cc1Cl	–	?	–	–	?	–
Cc1cc(NCCN2CCOCC2)n2nc(C)c(-c3ccc(Cl)cc3)c2n1	?	23.1µM	–	–	–	–
NCCc1c(C(=O)O)[nH]c2ccc([N+](=O)[O-])cc12	?	10µM	–	–	–	–
COc1ccc(-n2c(NC(=O)c3ccco3)c(C#N)c3nc4ccccc4nc32)cc1	?	21µM	–	–	8.2µM	18µM
C/C(N)=C(/C#N)C(=O)COC(=O)Cc1coc2ccc3ccccc3c12	–	–	–	–	–	–
CCOc1ccccc1NC(=O)C1=C(C)NC(=S)NC1c1cccs1 (centres undefined)	–	13µM	–	–	–	–
CCC(CO)Oc1cc(NC(=O)c2cccc(Cl)c2)c2ncn(C(C)C)c2c1 (centres undefined)	–	–	–	–	–	–
Cc1cc(/C=N/NC(=O)Cn2c3ccccc3c(=O)c3ccccc32)c(C)n1-c1ccccc1	–	–	–	–	21µM	–
SMILES	KB-3-1 cytotox	KB-V1 cytotox	KCNH2 3.1 inh	KCNH2 WT inh	MCF10A rerep	SW480 rerep
Cc1cc(NC(=O)CSc2nnc3ccc(-c4ccccc4)nn23)no1	–	–	–	–	·	·
O=C(NN=Cc1ccc2c(c1)CCC2)c1cccc([N+](=O)[O-])c1	–	–	–	–	·	·
COc1cc(C(CC(=O)Nc2cc(C)ccn2)N2Cc3ccccc3C2=O)cc(OC)c1OC (centres undefined)	–	?	–	–	–	–
CCOc1ccc(-n2c(SCC(=O)NCC3CCCO3)nc3c([nH]c4ccccc43)c2=O)cc1 (centres undefined)	–	–	·	·	·	·
CCc1noc(C)c1C(=O)N1CCN(c2cccc(C)c2C)CC1	?	?	–	–	–	–
C=CCNC(=S)N/N=C/c1ccc(-c2ccc(Cl)cc2Cl)o1	–	–	–	–	13µM	16µM

Assay outcomes from PubChem BioAssay.
